Compound activity (PubChem)
KLF5 inhibitor: KLF5 expression inhibitors, primary screen, DLD-1 cells, luminescence. inhibition, % at 5 µM. DLD-1 KLF5 promoter-luciferase reporter. 290,000 compounds, 0.23% hits. AID 1700, 2009;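 active = inhibition above a per-plate limit of that plate's mean compound inhibition plus 3 SD, cut at about 60% in these data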;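 note: 0% = DMSO wells and 100% = LY294002 at 200 µM; higher means less KLF5 promoter-driven luciferase light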
Ba/F3 V617F tox: reduced viability of JAK2V617F-dependent Ba/F3 cells, primary screen, JAK2V617F inhibitor project, cell-based, Ba/F3 EpoR-JAK2V617F, luminescence; ATP luminescence; inhibition, % at 5.6 µM; 220,000 compounds, 1.1% hits;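 active = inhibition above the campaign mean plus 3 SD over all tested compounds, cut at about 24% in these data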;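 note: cytokine-independent growth of Ba/F3 cells driven by EpoR plus mutant JAK2; 0% = DMSO-treated cells and 100% = JAK inhibitor I control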
aSyn 5UTR inh: MLPCN primary screen, SNCA 5' untranslated region; alpha-synuclein 5'UTR reporter, inhibitor activity; inhibition, % (tested at 7.5 µM); 300,000 compounds, 0.82% hits; AID 1813, 2009; in the data active = inhibition above about 60%;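 note: H4 neuroglioblastoma cells stably carrying SNCA 5'UTR luciferase fusion; 0% = DMSO wells and 100% = positive control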
APP transl inh: inhibitors of APP translation via 5'UTR reporter, primary screen, APP 5'UTR luciferase, SH-SY5Y cells | SH-SY5Y APP 5'UTR-luciferase reporter, luminescence | inhibition, % at 2 µM | 190,000 compounds, 0.82% hits | AID 1285, 2008;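 active = inhibition above a set limit, derived from the sample mean plus 3 SD, cut at about 45% in these data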
IEC-6 tox: cytotoxicity in IEC-6 intestinal epithelial cells, primary screen, cytotoxicity control for KLF5 inhibitor project, cell-based, luminescence; inhibition, % at 5 µM; IEC-6 cytotoxicity, luminescence viability; 290,000 compounds, 0.78% hits; in the data active = inhibition above about 22%;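 note: 0% = plate median of test compound wells and 100% = cytotoxic reference compound wells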
BaF3 parental: parental Ba/F3 cell viability inhibition, counter-screen for JAK2V617F inhibitor project, murine pro-B, CellTiter-Glo luminescence | inhibition, % at 5.6 µM | 220,000 compounds, 1.1% hits | CellTiter-Glo ATP luminescence;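 active = inhibition above a per-campaign cutoff, the mean inhibition of all tested compounds plus 3 SD, cut at about 27% in these data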;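 note: 0% = DMSO wells and 100% = JAK Inhibitor I control wells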
Active calls of the source: *; . = not tested or not shown. Most compounds without a hit are left out; they make up all but 2.2% or so of the library.

SMILES	KLF5 inhibitor	Ba/F3 V617F tox	aSyn 5UTR inh	APP transl inh	IEC-6 tox	BaF3 parental
O=C(N/N=C/c1ccc(O)cc1O)c1ccncc1	6.3	.	7.9	.	-2.9	.
CN(C)CCCNc1c2ccccc2nc2ccccc12	49.5	.	70.8*	.	10.2	.
Cc1ccc(NC(=S)N(CCCN2CCOCC2)Cc2ccco2)cc1	-0.1	-2.8	6.4	-9.3	-0.6	2.5
Cc1nc(NC2=NCN(CC3CCCO3)CN2)nc2ccccc12 (stereo not given)	-18.4	37.6*	.	3.7	3.2	34.0*
Nc1ccc(N2CCCCC2)cc1N1CCCCC1	-14.8	2.1	84.6*	3.6	6.2	5.3
Cc1ccc([N+](=O)[O-])c(C)[n+]1C	-25.6	7.7	-3.4	9.3	0.3	9.2
Oc1ccccc1-c1nnc(SCCN2CCOCC2)n1Cc1ccccc1	49.2	94.2*	80.7*	37.4	-1.1	82.6*
O=C(N1CCN(c2ccccn2)CC1)N1c2ccccc2Sc2ccccc21	19.2	70.7*	3.0	94.2*	17.3	76.3*
COc1cccc(NS(=O)(=O)c2ccc3c(c2)CCN3C(C)=O)c1	-0.6	.	-19.4	.	6.4	.
COc1ccc2c(c1)C=C(CN1CCC(CO)(CCc3ccccc3)CC1)CO2	9.4	-3.2	7.9	-11.2	-4.1	4.2
Cc1nc2ccc(CN(C)c3ccc(C(=O)N[C@@H](CCC(=O)O)C(=O)O)s3)cc2c(=O)[nH]1	.	.	103.1*	.	.	.
O=C(O)c1ccc(N/N=C/c2ccc3c(c2)OCO3)cc1	60.0	-1.1	94.3*	31.0	0.8	5.3
COc1cc(C(=O)Oc2ccccc2/C=N/NC(=O)c2ccc(C)c(Cl)c2)cc(OC)c1OC	-7.5	-1.3	84.3*	50.4*	1.1	3.1
COc1cccc(C(=O)N/N=C(/c2ccccc2)c2ccccn2)c1	20.1	101.0*	73.0*	14.8	18.9	96.7*
O=C(NC(Cc1ccccc1)c1ccc2c(c1)OCCCO2)c1ccccc1 (stereo not given)	-6.0	-3.7	-15.8	-16.1	0.8	1.1
O=C1/C(=C/c2ccncc2)CCC/C1=C\c1ccncc1	38.1	22.2	-100.9	82.2*	17.1	-13.7
COCc1cc(C)nc(OCC(=O)N/N=C/c2cc(C)n(-c3c(C)cccc3C)c2C)c1C#N	-46.7	-2.5	-0.1	57.4*	-5.6	4.6
CCNC(=O)N1c2ccc(OCC)cc2C(C)=CC1(C)C	3.5	-0.4	-19.0	2.3	1.4	3.4
CCCOc1ccc(/C=N/Nc2cc(N3CCOCC3)ncn2)c(O)c1	79.3*	.	3.1	.	-2.1	.
Cc1oc2c(c1C(=O)c1ccccc1)C(=O)C(=O)c1ccccc1-2	-102.7	5.5	126.8*	-91.5	2.2	-3.1
COc1cc(/C=C(\C#N)c2[nH]nc(N)c2C#N)cc(OC)c1O	-9.1	-0.9	21.2	49.0*	2.6	5.8
Cc1ccc(C(OCC(C)(C)C[N+](C)(C)C)c2ccccc2)cc1 (stereo not given)	-50.6	27.1*	-0.7	9.8	-1.4	58.1*
Cc1cc(SCc2cccc(Cl)c2)nc(=O)[nH]1	-9.3	.	2.6	.	-7.1	.
COc1nc(-c2ccccc2)cc(-c2ccc3c(c2)OCO3)c1C#N	-23.0	2.5	64.4*	.	5.0	-0.5
CC(C)(C)C1CCC(OC(=O)C[N+]2(C)CCCCC2)CC1 (stereo not given)	-14.6	32.1*	-4.0	8.2	-3.2	40.5*
SMILES	KLF5 inhibitor	Ba/F3 V617F tox	aSyn 5UTR inh	APP transl inh	IEC-6 tox	BaF3 parental
COc1ccc(Cl)cc1NC(=O)CN(C)CC(=O)Nc1ccc(Br)cc1	-16.1	4.7	10.2	8.1	-1.0	7.6
Cc1cc([N+](=O)[O-])ccc1NC(=O)/C=C/c1cccs1	-46.4	-2.4	-157.6	-43.3	-6.5	9.7
O=[N+]([O-])c1ccc(N/N=C/c2cccc(O)c2O)cc1	-4.5	.	-170.4	.	2.1	.
CN(C)c1nc(N(C)C)nc(N(C#N)CCOc2ccccc2)n1	-22.6	3.4	-7.1	-17.6	4.5	7.4
COC(=O)c1c(NC(=O)C(C)C)sc(C(=O)N2CCOCC2)c1C	6.2	.	-3.6	.	1.0	.
CCOC(=O)C1=C(COC(=O)CCNS(=O)(=O)c2ccc(NC(C)=O)cc2)NC(=O)NC1C (stereo not given)	.	.	-3.9	.	.	.
Cc1nc(-c2ccccc2)cn(O)c1=O	5.1	2.3	-5.7	-0.8	6.2	79.4*
Cn1cc(C(=O)c2ccc(Cl)cc2Cl)cc1C(=O)N/N=C(\N)COc1ccc(Cl)cc1Cl	6.3	0.4	64.9*	6.6	6.1	8.8
